EWS-Fli inh: EWS/Fli-driven NR0B1 reporter inhibitors, primary screen, A673 cells, NR0B1 luciferase, luminescence, MLPCN library; viability-normalised; inhibition, % at 12.6 µM; 350,000 compounds, 0.67% hits; AID 651661, 2012;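 active = mean inhibition of at least 50% after viability correction, with every replicate also passing that limit; inconclusive = mean reaches 50% but only one of two replicates passes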;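 also: firefly luciferase signal divided by Alamar Blue viability fluorescence both relative to DMSO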
PAX8 inh HTS: inhibitors of PAX8-driven TPO luciferase reporter, primary screen, RMG-I cells, single concentration. inhibition, % at 12.6 µM. 360,000 compounds, 1.2% hits. SteadyGlo, 24 h;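 active = mean replicate inhibition at least 60% with every replicate also reaching 60%; inconclusive = only one of the two criteria is met; inactive = mean below 60% and not all replicates reaching 60%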;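 also: luciferase light reporting Pax8 driven TPO promoter activity; plate controls were median of neutral control wells for no effect and mitoxantrone controls for full effect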
LGR2 antag: inhibitors of bursicon-induced LGR2 CRE-luciferase signal, primary screen, cell-based, HEK293, CRE-luciferase reporter, bursicon stimulation; bursicon-stimulated, 4 h; Drosophila bursicon receptor LGR2 (rickets); inhibition, % at 9.99 µM; 380,000 compounds, 0.35% hits; AID 720647, 2013;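 active = drop in luminescence signal, shown as inhibition above about 50% in the replicate tests, limit read from the data, passing the limit was not always enough; inconclusive = probably only some replicates passing the limit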;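 also: agonist challenge used bursicon conditioned medium at about half maximal strength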
TROY signal inh: inhibitors of TROY-driven NF-kB signaling, primary screen, Q293 LMP1-TROYcd cells, NF-kB luciferase, uHTS | Q293 LMP1-TROYcd NF-kB luciferase reporter, 4 h | inhibition, % at 10 µM | 360,000 compounds, 0.98% hits | AID 1347056, 2019;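 active = compounds whose plate-normalised and pattern-corrected inhibition of the luciferase reporter signal at the single screening dose is 50% or more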
TWEAK Fn14 block: inhibitors of TWEAK-Fn14 signaling, primary screen, luciferase reporter cells, uHTS. TWEAK-stimulated Fn14 reporter cells, luciferase luminescence, 8 h. inhibition, % at 10 µM. 360,000 compounds, 2% hits. AID 1159606, 2016; in the data active = inhibition above about 50%
LMP1 NFkB inh: EBV LMP1-driven NF-kappaB luciferase reporter inhibitors, primary screen, cell-based, luminescence, single point. LMP1-induced NF-kappaB luciferase reporter cells. inhibition, % at 12.5 µM. 350,000 compounds, 0.69% hits. AID 504558, 2011; in the data active = inhibition above about 41%; inconclusive = no clear call, values can overlap the other calls;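 also: 0% = neutral control wells and 100% = reference inhibitor control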
Starred values were filed as active, the others as inactive; ? = inconclusive; . = not tested or not shown. Most compounds without a hit are left out; they make up all but 3.2% or so of the library.

SMILES	EWS-Fli inh	PAX8 inh HTS	LGR2 antag	TROY signal inh	TWEAK Fn14 block	LMP1 NFkB inh
COc1ccc(S(=O)(=O)N(C)C[C@@H]2OCCCC[C@H](C)Oc3ccc(NS(=O)(=O)c4ccc(Cl)cc4)cc3C(=O)N([C@H](C)CO)C[C@@H]2C)cc1	17	79*	39	.	.	.
COc1ccc(Nc2ncnc3scc(-c4ccc(OC)cc4)c23)cc1	65*	35	-5	39	40	20
C[C@H]1CN([C@@H](C)CO)C(=O)c2c(c3ccccc3n2C)-c2ccccc2CO[C@@H]1CN(C)Cc1cccc(C(F)(F)F)c1	3	82*	16	.	.	.
COc1ccc(-c2c(-c3cc(OC)c(OC)c(OC)c3)noc2C)cn1	.	.	.	-16	5	7
CCOc1ccc2nc(NC(=O)c3ccccn3)sc2c1	70*	37	89*	67*	-5	57*
CC(NC(=O)Cn1ncc(Cl)c(Cl)c1=O)C12CC3CC(CC(C3)C1)C2 (stereo not given)	.	.	.	87*	103*	-94
C[C@@H]1CCCCO[C@H](CN(C)C(=O)Nc2ccc(F)cc2)[C@@H](C)CN([C@@H](C)CO)C(=O)c2cc(NS(=O)(=O)c3ccc(Cl)cc3)ccc2O1	7	83*	19	.	.	.
Cc1ccc(-c2nnc(N3CCN(c4ccccn4)CC3)c3ccccc23)cc1	.	.	.	54*	49	22
COc1ccc(NC(=O)N(C)C[C@@H]2Oc3cc(C#CCC(C)C)ccc3S(=O)(=O)N([C@@H](C)CO)C[C@@H]2C)cc1	2	65*	-8	.	.	.
CC(C)(C)c1ccc(-c2cn(-c3ccc(Br)cc3)c3[n+]2CCCS3)cc1	39	95*	19	36	42	28
Cc1cc(Cl)c2oc(C(=O)N3CCN(c4cccc(C)n4)CC3)c(C)c2c1	-115	-208	-63	13	-22	-39
Cc1c(C(C)(C)C)sc(=NC(=O)c2ccccc2O)n1C	-35	-139	-87	56*	47	-46
COC(=O)C[C@@H]1CC[C@H](NS(=O)(=O)c2ccccc2F)[C@H](CO)O1	0	4	-4	.	.	.
C[C@@H]1CN([C@@H](C)CO)C(=O)c2c(c3ccccc3n2C)-c2ccccc2CO[C@@H]1CN(C)Cc1ccc(-c2ccccc2)cc1	7	63*	6	.	.	.
CCc1ccc(NC(=O)CCc2nnc3ccc(N4CCC5(CC4)OCCO5)nn23)cc1	1	1	4	-3	-30	5
COc1ccccc1/C=C/C(=O)N1CCCC1	-17	-28	-1	-11	-8	-2
Cc1nc2c(C(=O)NCCC(C)C)c[nH]n2c(=O)c1Cc1ccccc1F	.	.	.	69*	16	-6
C[C@H]1CN([C@@H](C)CO)C(=O)c2cc(NS(=O)(=O)c3ccc(Cl)cc3)ccc2O[C@H]1CN(C)S(=O)(=O)c1cccs1	5	30	14	.	.	.
O=C(Nc1ccccc1)c1cc(C2CCCN(C(=O)C/C=C/c3ccccc3)C2)on1 (stereo not given)	-15	-21	-40	7	7	.
O=C1C=C(NCc2ccccc2)c2ccccc2C1=O	44	77*	96*	25	69*	-12
CN(C)c1ccc(/C=C/c2ccc3c4ccccc4ccc3[n+]2-c2ccccc2)cc1	62*	103*	?	72*	74*	-19
CCn1c2ccccc2c2cc([N+](=O)[O-])ccc21	8	14	-23	-16	-2	-3
O=C(NNS(=O)(=O)c1ccc(F)cc1)c1ccc(O)cc1	13	11	-8	6	62*	12
C[C@@H]1CN([C@H](C)CO)C(=O)Cc2cc(NS(=O)(=O)c3cn(C)cn3)ccc2O[C@H]1CN(C)S(C)(=O)=O	-13	-43	-8	.	.	.
O=C(C[C@@H]1CC[C@H]2[C@@H](COC[C@H](O)CN2CCC(F)(F)F)O1)N1CCC(Cc2ccccc2)CC1	-13	6	10	.	.	.
CCn1c2ccccc2c2cc(NC(=O)c3ccccc3-c3ccccc3C(=O)O)ccc21	15	-16	-4	0	-6	52*

Source: PubChem BioAssay (several laboratories)
